# Laboratory results published in PubChem BioAssay (NCI).
# “And” between values parts separate entries of the source, which are not always exact repeats. Equal values may be shown once. Compounds without any hit were thinned out: in the full panel of roughly 83,000, 20% have a hit.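 How to read the values: 0–100, growth inhibition (40 = 60% inhibited); 0, no net growth; -100 to 0, cell death (-40 = 40% of starting cells died; -100 = all dead).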 Where a structure was tested more than once in an assay, its records may differ in their call. The source made the active and inactive calls. The calls were made as follows: active = growth percent below 10; inactive = the rest.
# Experiments:
# Assay in all cases: NCI-60 one-dose screen, 48 h (100 = growth as untreated, 0 = no growth, -100 = all killed)
# Details in all cases: 10 µM unless noted
# [1] = test system: NCI-H23 lung
# [2] = test system: NCI-H226 lung
# [3] = test system: NCI-H322M lung
# [4] = test system: HOP-62 NSCLC
# [5] = test system: HOP-92 NSCLC
# [6] = test system: NCI-H522 lung
# [7] = test system: A549/ATCC NSCLC
# [8] = test system: 786-0 renal
# [9] = test system: DU-145 prostate
# [10] = test system: K-562 leukemia
# [11] = test system: MALME-3M melanoma
# [12] = test system: MDA-MB-231 breast
# [13] = test system: RXF 393 renal
# [14] = test system: SF-268 CNS
# [15] = test system: SF-295 CNS
# [16] = test system: SF-539 CNS
# [17] = test system: UACC-257 melanoma
# [18] = test system: M14 melanoma
# [19] = test system: NCI-H460 lung
# [20] = test system: COLO 205 colon
Structure (SMILES),growth [1],growth [2],growth [3],growth [4],growth [5],growth [6],growth [7],growth [8],growth [9],growth [10],growth [11],growth [12],growth [13],growth [14],growth [15],growth [16],growth [17],growth [18],growth [19],growth [20]
OC(COc1cccc2ccccc12)CN1CCN(c2ccc(Cl)cc2)CC1 (stereo not given),84.6% (inactive) and 86.5% (inactive),92.4% (inactive) and 111% (inactive),90% (inactive) and 102% (inactive),96.5% (inactive) and 77.3% (inactive),75.1% (inactive) and 77% (inactive),109% (inactive) and 85.7% (inactive),71.9% (inactive) and 88.3% (inactive),80.9% (inactive) and 89.7% (inactive),93.1% (inactive) and 122% (inactive),66.3% (inactive) and 85% (inactive),109% (inactive) and 106% (inactive),83.6% (inactive) and 112% (inactive),-3.89% (active) and 94.8% (inactive),91.1% (inactive) and 103% (inactive),70.2% (inactive) and 83.2% (inactive),91.3% (inactive) and 102% (inactive),114% (inactive) and 95.9% (inactive),90.9% (inactive) and 100% (inactive),–,–
OCCN1CCN(CCO)CC1,95.3% (inactive) and 99.7% (inactive) and 110% (inactive),107% (inactive) and 97.5% (inactive),106% (inactive) and 85.9% (inactive) and 115% (inactive),100% (inactive) and 79.5% (inactive) and 106% (inactive),102% (inactive) and 85% (inactive) and 95.2% (inactive),98.6% (inactive) and 87.9% (inactive) and 108% (inactive),89.5% (inactive) and 73% (inactive) and 115% (inactive),108% (inactive) and 99.5% (inactive) and 99.4% (inactive),117% (inactive) and 111% (inactive) and 123% (inactive),96.3% (inactive) and 100% (inactive) and 104% (inactive),105% (inactive) and 97.4% (inactive) and 107% (inactive),106% (inactive) and 107% (inactive) and 114% (inactive),114% (inactive) and 95.6% (inactive) and 120% (inactive),107% (inactive) and 101% (inactive) and 105% (inactive),94.9% (inactive) and 82.6% (inactive) and 110% (inactive),105% (inactive) and 91.1% (inactive) and 106% (inactive),117% (inactive),102% (inactive) and 91.1% (inactive) and 103% (inactive),–,–
COC(=O)[C@H]1CCCN1C(=O)C1CCCN1C(=O)[C@@H](Cc1ccccc1)NC(=S)Nc1cc(C(F)(F)F)cc(C(F)(F)F)c1 (stereo not given in full),108% (inactive) and 96.5% (inactive),105% (inactive) and 87.6% (inactive),–,105% (inactive) and 97.9% (inactive),111% (inactive) and 84.9% (inactive),98.6% (inactive) and 78.1% (inactive),97.2% (inactive) and 71.4% (inactive),105% (inactive) and 99.2% (inactive),117% (inactive) and 91.4% (inactive),103% (inactive) and 65.2% (inactive),109% (inactive) and 98.8% (inactive),95.9% (inactive) and 75.4% (inactive),108% (inactive) and 84.8% (inactive),105% (inactive) and 86.9% (inactive),89.4% (inactive),102% (inactive) and 96.1% (inactive),108% (inactive) and 95.4% (inactive),113% (inactive) and 105% (inactive),102% (inactive) and 94.5% (inactive),121% (inactive) and 91.4% (inactive)
NC(=S)NN=C1CCC(C2CCCCC2)CC1 (stereo not given),103% (inactive) and 94.1% (inactive),89.1% (inactive) and 73% (inactive),–,113% (inactive) and 111% (inactive),95.7% (inactive) and 92.3% (inactive),52.2% (inactive) and 47.2% (inactive),94% (inactive) and 99.5% (inactive),96.7% (inactive) and 91.9% (inactive),96.7% (inactive) and 103% (inactive),89.9% (inactive) and 89.5% (inactive),90.6% (inactive),94.6% (inactive) and 93.6% (inactive),92.3% (inactive) and 92.9% (inactive),89.9% (inactive) and 102% (inactive),93% (inactive) and 87.7% (inactive),97.1% (inactive) and 82.8% (inactive),66.4% (inactive) and 66.9% (inactive),92.2% (inactive) and 85% (inactive),106% (inactive) and 108% (inactive),102% (inactive) and 95% (inactive)
CN(C)CCCN1c2ccccc2Sc2ccc(Cl)cc21,90.4% (inactive) and 112% (inactive) and 111% (inactive),106% (inactive) and 97.5% (inactive) and 92.1% (inactive),77.4% (inactive) and 105% (inactive) and 71% (inactive),77.1% (inactive) and 107% (inactive) and 95.2% (inactive),47.1% (inactive) and 99.2% (inactive),72.3% (inactive) and 97.6% (inactive),103% (inactive) and 94.4% (inactive),68% (inactive) and 106% (inactive) and 81.9% (inactive),101% (inactive) and 113% (inactive) and 111% (inactive),51.6% (inactive) and 120% (inactive) and 58.2% (inactive),90.2% (inactive) and 111% (inactive) and 76.7% (inactive),67.7% (inactive) and 108% (inactive) and 72.3% (inactive),52% (inactive) and 84.6% (inactive) and 82% (inactive),83% (inactive) and 104% (inactive) and 83.6% (inactive),95.3% (inactive) and 160% (inactive) and 81% (inactive),90.5% (inactive) and 98.8% (inactive) and 88.8% (inactive),78% (inactive) and 106% (inactive) and 115% (inactive),31% (inactive) and 102% (inactive) and 81% (inactive),–,50.5% (inactive) and 102% (inactive) and 67.9% (inactive)
CCN(CC)CCNc1ccc(C)c2sc3ccccc3c(=O)c12 (tested in a mixture with another compound),46.1% (inactive) and 52.4% (inactive),64.9% (inactive) and 64.7% (inactive),30% (inactive) and 56% (inactive),51.4% (inactive) and 51.3% (inactive),68.6% (inactive) and 38.1% (inactive),22.6% (inactive) and 39.6% (inactive),21.9% (inactive) and 19.8% (inactive),33.7% (inactive) and 37.3% (inactive),36% (inactive) and 39.4% (inactive),0.322% (active) and 13.3% (inactive),30.9% (inactive) and 48.2% (inactive),18.3% (inactive) and 24.8% (inactive),-9.22% (active) and 16.4% (inactive),36.2% (inactive) and 24.3% (inactive),35.4% (inactive) and 40.9% (inactive),38.6% (inactive) and 32% (inactive),-52.9% (active) and -51.9% (active),-50.9% (active) and -40.5% (active),–,27% (inactive) and 14.7% (inactive)
CC(C)(O)Cn1cc(-c2ccc3nc(OC4CC4)ccc3c2)c2c(N)ncnc21,70.1% (inactive) and 42% (inactive),56.5% (inactive) and 26.5% (inactive),96.7% (inactive) and 73.5% (inactive),73.8% (inactive) and 39.8% (inactive),48% (inactive) and 32.8% (inactive),67.1% (inactive) and 36.8% (inactive),75.3% (inactive) and 51.3% (inactive),89.1% (inactive) and 60.2% (inactive),102% (inactive) and 75.6% (inactive),88% (inactive) and 35.8% (inactive),70.2% (inactive) and 44.2% (inactive),69.2% (inactive) and 46.4% (inactive),73.3% (inactive) and 50.5% (inactive),91.2% (inactive) and 57.1% (inactive),79.2% (inactive) and 56.7% (inactive),81.6% (inactive) and 58.6% (inactive),70.8% (inactive),80.6% (inactive) and 62.3% (inactive),–,–
